An excerpt weighted towards active compounds, which were near 4.1% of everything screened.
ssDAF12 agonist – activators of S. stercoralis DAF-12 nuclear receptor; HEK293 ssDAF-12/GRIP1 lit1-tk-luc reporter, luminescence; % of 3 µM dafachronic acid response; activation, % at 6.8 µM; 370,000 compounds, 1% hits; AID 652126;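 active = activation above the mean over all tested compounds plus 3 SD, cut at about 0.9% in these data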
hgDAF-12 ag – hgDAF-12 agonism, primary luciferase screen. HEK293 GAL4-hgDAF12 UAS-luciferase reporter, agonist luminescence; normalized to butyrate control. AID 687014. activation, % at 6.8 µM. 370,000 compounds, 1.8% hits;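 active = activation above a cutoff set at the mean of all screened compounds plus 3 SD, cut at about 10% in these data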
DAX1 inh-1 – inhibitors of human orphan nuclear receptor DAX1 (NR0B1); P51843; inhibition, % at 6.75 µM; HEK293 Gal4-DAX1 luciferase reporter, luminescence; AID 504766; 340,000 compounds, 0.99% hits;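 active = inhibition above the mean over all tested compounds plus 3 SD, cut at about 4.2% in these data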;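 also: inhibition shows as a rise in luminescence from relieved DAX1 repression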
Target sequence (P51843 207-470 limits assumed): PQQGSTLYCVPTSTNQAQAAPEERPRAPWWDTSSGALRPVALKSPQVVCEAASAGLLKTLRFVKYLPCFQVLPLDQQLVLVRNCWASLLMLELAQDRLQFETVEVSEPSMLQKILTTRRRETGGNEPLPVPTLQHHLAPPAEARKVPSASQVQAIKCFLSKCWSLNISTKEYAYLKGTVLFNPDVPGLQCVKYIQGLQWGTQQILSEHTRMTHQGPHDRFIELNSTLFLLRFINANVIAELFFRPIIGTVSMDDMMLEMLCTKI
DAX1 inh-2 – blocks DAX1 repression of SF-1 activated StAR promoter | HEK293T StAR-luciferase reporter, SF-1/DAX-1 repression relief | inhibition, % at 6.8 µM | 370,000 compounds, 1.1% hits;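 active = inhibition above the mean over all tested compounds plus 3 SD, cut at about 3.6% in these data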;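 also: higher inhibition means more luminescence from relief of DAX-1 repression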
hcDAF-12 act – activators of H. contortus DAF-12 nuclear receptor; HEK293 hcDAF-12 lit1-tk-luc reporter, luminescence; 0% DMSO, 100% Δ7-dafachronic acid; activation, % at 6.8 µM; 370,000 compounds, 1.4% hits;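 active = activation above the mean of all tested compounds plus 3 SD, cut at about 5.5% in these data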
Large screens that a line does not name were inactive.

COCCNc1nc2ccccc2n2cnnc12	DAX1 inh-1 4.3
CSCCC(c1nc2ccccc2[nH]1)n1c(/C=C/c2ccc(F)c(F)c2)nc2ccccc21 (stereo unspecified)	ssDAF12 agonist 0.9 (no result: DAX1 inh-1)
COc1ccc(-c2nc(CN3CCCCC3c3cccnc3)c(C)o2)c(F)c1 (stereo unspecified)	hgDAF-12 ag 11.9
CCOc1ccc(-n2c(SCC(=O)Nc3ccccc3-c3ccccc3)nnc2-c2ccncc2)cc1	none (no result: DAX1 inh-1)
OCCNC(=S)NCCc1ccccc1	none
CO[C@H]1CN(C)C(=O)c2cc(NC(=O)C3CCOCC3)ccc2OC[C@H](C)N(Cc2nccs2)C[C@H]1C	none (no result: DAX1 inh-1)
Clc1ccc(CNc2ncnc3[nH]ncc23)c(Cl)c1	none
O=C(c1ccco1)[C@@H]1[C@@H]2C(=O)N(c3ccc(Br)cc3)C(=O)[C@@H]2C2c3ccccc3C=CN21 (stereo partly specified)	ssDAF12 agonist 1.2
FCCCOc1ccc(-c2ccnc3ncnn23)cc1	DAX1 inh-1 5.2
O=C(Nc1ccsc1C(=O)O)c1cccc(C(F)(F)F)c1	none
O=C1NCCCC1C(=O)N1CCCCC1 (stereo unspecified)	none
COc1ccc(N2C(=O)C3CCCN3C2c2ccc(C)cc2)cc1 (stereo unspecified)	none
COC(=O)[C@]12C[C@H](CC(=O)NCc3cccs3)C(=O)N(Cc3ccccc3)C1=C[C@H](COCc1ccccc1)O[C@@H]2C	hgDAF-12 ag 11 (no result: DAX1 inh-1)
CCN(C)C1CN(Cc2cn(Cc3ccc(C(F)(F)F)cc3)nn2)S(=O)(=O)C1 (stereo unspecified)	DAX1 inh-2 4.1 (no result: DAX1 inh-1)
COc1ccc(C2N(c3ccc(OC)cc3)C(=O)C3CCCN32)cc1 (stereo unspecified)	DAX1 inh-1 5.3
Cn1c(/N=C/c2ccc3c(c2)OCO3)nc2ccccc21	hcDAF-12 act 5.9
COc1ccc(C(=O)CNc2ccc3ccccc3c2)cc1	hcDAF-12 act 5.9 (no result: DAX1 inh-1)
COc1ccc(-c2[nH]ncc2CN(C)CCCN2CCOCC2)cc1F	DAX1 inh-1 5.9
CC(=O)N/C(=C\c1ccccc1)C(=O)OCC(=O)c1ccccc1	none
COc1cccc(/C(O)=C/c2nc3ccc(C(=O)NCCc4cccc(C)c4)cc3[nH]c2=O)c1	ssDAF12 agonist 1.1
Cc1cc(C)cc(C(=O)OCCCN(C)C2CN(Cc3cn(Cc4ccc([N+](=O)[O-])cc4)nn3)S(=O)(=O)C2)c1 (stereo unspecified)	none (no result: DAX1 inh-1)
COC(=O)[C@]12C[C@H](CC(=O)N3CCCC3)C(=O)N(Cc3cccc4ccccc34)C1=C[C@H](C1CCCC1)O[C@@H]2C	none (no result: DAX1 inh-1)
COc1ccc(NC(=O)C(NC(=O)Cc2cccs2)c2ccc(C)cc2)cc1 (stereo unspecified)	DAX1 inh-1 4.7
C/C(=N\NC(=O)c1cc(C)oc1C)c1ccc2c(c1)OCO2	none
CCCn1nnc(NC(=O)c2ccc3ccccc3c2)n1	hgDAF-12 ag 11
O=C1Nc2ccccc2/C1=C/c1cccnc1	none
Cc1c(C#N)c(O)n(CCO)c(=O)c1N=Nc1ccccc1	DAX1 inh-1 4.4
Cc1cccc(NC(=O)c2cnc3sccn3c2=O)n1	none
CCOc1ccc2nc(NC(=O)CSc3ccc(Cl)cc3)sc2c1	none
COC(=O)C[C@@H]1CC[C@H]2[C@@H](COc3ccc(NC(=O)c4ccc(C(F)(F)F)cc4)cc3C(=O)N2C)O1	none (no result: DAX1 inh-1)
N#Cc1cc(Nc2c(N)nc[nH]c2=O)c([N+](=O)[O-])cc1C#N	hcDAF-12 act 6.0
Cc1csc(NC(=O)C2CC(=O)N(c3ccc(C)c(C)c3)C2)n1 (stereo unspecified)	ssDAF12 agonist 1.6
CC1(NC(=O)Nc2cccc(Br)c2)CCS(=O)(=O)C1 (stereo unspecified)	DAX1 inh-1 5.2
CCOC(=O)C1=C(C)NC(=O)C(C(N)=O)C12CCCC2 (stereo unspecified)	DAX1 inh-1 5.1
O=C(c1ccc(-c2ccccc2)cc1)N1CCN(c2ccccc2)CC1	DAX1 inh-1 4.8
CC(=O)NCc1ccc(C(=O)CN2C(=O)NC3(CCCCC3C)C2=O)s1 (stereo unspecified)	hgDAF-12 ag 12.4
COc1ccc(-c2nnc(SCC(=O)N3CCCC3)o2)c(OC)c1	hgDAF-12 ag 11.9
CC(=O)NC1CCCCN(Cc2cccc(F)c2)C1=O (stereo unspecified)	none (no result: DAX1 inh-1)
